Data: ChEMBL document CHEMBL3988442, “University of Dundee, Small-Polar-MMV Screening Library” (2021)
Out of some 69,000 compounds screened, about 1,000 (1.4%) showed an effect of 50% or more. For the sample, strong results were picked, then their nearest neighbours and some compounds at random.

Test system: Leishmania donovani
Assay: Leishmania intramacrophage assay
Assay type: functional, organism-based
Parameters: scale not given: in the data most compounds retested in dose-response had high values

CC(NCc1ccc(OCC(N)=O)cc1)c1ccc(Cl)c(Cl)c1.Cl (centres undefined)
Percent Effect (30.3 µM, […]): 12.13%

COc1ccc(CN2C[C@@H](CN(C)C)[C@@H](CO)C2)c(Cl)c1OC
Percent Effect (30.3 µM, […]): 52.59%

Cc1nc(CN2CCc3ncnc(-c4ccccc4)c3CC2)cs1.O=C(O)C(F)(F)F
Percent Effect (30.3 µM, […]): 41.98%

OC(CNc1ncnc2c1CCNCC2)C(F)(F)F (centres undefined)
Percent Effect (30.3 µM, […]): 26.97%

O=C(COCCOc1ccccc1)NC1CCN(c2ncccn2)CC1
Percent Effect (30.3 µM, […]): 21.86%

Cc1cc(C(=O)N2C[C@@H]3[C@@H](CN(C)CCc4ccccn4)[C@@H]3C2)c(C)o1
Percent Effect (30.3 µM, […]): -26.53%

COc1ccccc1C1(CNc2snc(Cl)c2C#N)CCCC1
Percent Effect (30.3 µM, […]): 7.398%

CC(C)CN1C[C@H]2N(c3ncccn3)CCC[C@@]2(C(=O)NCC2CC2)C1
Percent Effect (30.3 µM, […]): 11.67%

COc1cc(C#N)ccc1OC12CCCN(CC1)C2 (centres undefined)
Percent Effect (30.3 µM, […]): 20.92%

CNC(=O)c1ccnc(N2CCCC(COc3cccc(C)c3)C2)c1 (centres undefined)
Percent Effect (30.3 µM, […]): 30.74%

Cc1nc(S(=O)(=O)CCn2cccn2)n(C2CCCCC2)c1C
Percent Effect (30.3 µM, […]): 21.76%

O=C(O)C(F)(F)F.O=C(c1ccnnc1)N1CCN2C[C@H](Oc3cccc(F)c3)C[C@H]2C1
Percent Effect (30 µM, 30.03 µM): 5.462%

Cc1cc2nc(C(C)C)cc(N3CCC(N(C)C)C3)n2n1 (centres undefined)
Percent Effect (30.3 µM, […]): 15.59%

Cc1csc2c(N3CCC(NCCc4ccnn4C)CC3)ncnc12
Percent Effect (30.3 µM, […]): 17.37%

CC(C)CNc1nc2c(cc1C(=O)NCC1CC1)CCNCC2
Percent Effect (30.3 µM, […]): 79%

C/N=C1\c2cc3cc(OC)ccc3n2CCN1C.Cl
Percent Effect (30.3 µM, […]): 10.14%

CCCc1noc(C2CC(=O)N(CCN(C)C)C2)n1 (centres undefined)
Percent Effect (30.3 µM, […]): 24.39%

Cc1ccc(S(=O)(=O)N2CCN(CCC(N)=O)CC2)s1
Percent Effect (30.3 µM, […]): 13.04%

CC(CN1CCCC1=O)NC(=O)Nc1cccnc1-n1cccn1 (centres undefined)
Percent Effect (30.3 µM, […]): -2.319%

O=C1CC(c2cccnc2)c2c(c(C(=O)O)cn2-c2cccc(F)c2)N1 (centres undefined)
Percent Effect (30.3 µM, […]): 52.29%

Cc1cc(=O)[nH]c(-n2nc(C)c(CCC(=O)NCC(C)C)c2C)n1
Percent Effect (30.3 µM, […]): 15.57%

COc1ccc(C)cc1NC(=O)Nc1cnc(N2CCCC2)nc1
Percent Effect (30.3 µM, […]): -0.2164%

Cc1cc2nc(C(C)C)cc(N3CCC(Oc4ncccn4)CC3)n2n1
Percent Effect (30.3 µM, […]): 83.06%

COc1cccc(Nc2nc(C3CCCNC3)c3sc(C)c(C)n23)c1.Cl (centres undefined)
Percent Effect (30.3 µM, […]): 20.11%

COCCN1C[C@H]2CC[C@@H]1CN(Cc1cc(=O)c3cc(C)ccc3[nH]1)C2
Percent Effect (30.3 µM, […]): 38.8%

Cc1[nH]c2ccc(Cl)cc2c1CCNc1ncnc2c1CCNC2
Percent Effect (30.3 µM, […]): 54.3%

CCC(CNC(=O)NCc1cc[nH]n1)N1CCCC1 (centres undefined)
Percent Effect (30.3 µM, […]): 10.3%

CCc1c(C(=O)N2CCN(C)[C@@H]3CS(=O)(=O)C[C@@H]32)[nH]c2ccccc12
Percent Effect (30.3 µM, […]): -15.51%

Cc1nn(C)c(N2CCOCC2)c1CNC1CCS(=O)(=O)C1 (centres undefined)
Percent Effect (30.3 µM, […]): 15.34%

Cc1cc(C)n(CC2CCCN2CC(=O)N(C)Cc2ccco2)n1 (centres undefined)
Percent Effect (30.3 µM, […]): 34.8%

COc1cccc(CN2CCCC3(CCN(C(=O)c4ccco4)C3)C2)c1 (centres undefined)
Percent Effect (30 µM, 30.03 µM): 53.43%

Fc1cccc(-c2cccc(N3CCC(NC4CCCOC4)CC3)c2)c1 (centres undefined)
Percent Effect (30.3 µM, […]): 98.85%

CC(C)Cc1cc(C(=O)NCCn2nc3ccccn3c2=O)[nH]n1
Percent Effect (30.3 µM, […]): 7.621%

CCOC(=O)c1ccc(NC(=O)c2cc3c([nH]c2=O)CCCC3)cc1
Percent Effect (30.3 µM, […]): 34.55%

O=C(c1cocn1)N1CCC[C@]2(C[C@@H](OCC3CC3)CO2)C1
Percent Effect (30.3 µM, […]): 14.29%

Nc1nnc(CCNC(=O)c2cccc(C3CCCNC3)c2)s1 (centres undefined)
Percent Effect (30.3 µM, […]): 5.236%

CCC(Nc1nc(C)nc2onc(C)c12)c1cccs1 (centres undefined)
Percent Effect (30.3 µM, […]): 50.11%

O=C(O)C(F)(F)F.O=C([C@H]1CN(CCc2ccccc2)C[C@H]2OCC[C@@H]12)N1CCCO1
Percent Effect (30 µM, 30.03 µM): 22.49%

CCS(=O)(=O)N1CCOC2(CCCN(c3cnccn3)C2)C1.O=C(O)C(F)(F)F (centres undefined)
Percent Effect (30.3 µM, […]): 26.09%

CCOc1ccccc1NC(=O)CN(C)Cc1ccccc1Cl
Percent Effect (30.3 µM, […]): 52.93%

CO[C@H]1CN(C(=O)c2ccc(-c3ccccc3)[nH]2)CC[C@H]1N
Percent Effect (30.3 µM, […]): 45.29%

Cc1noc(C)c1CN(C)Cn1c(=O)n(C)c2ccccc21
Percent Effect (30.3 µM, […]): 5.674%

NC(=O)C1CCN(S(=O)(=O)c2cnn(-c3ccccc3)c2)C1 (centres undefined)
Percent Effect (30.3 µM, […]): 30.89%

Cc1ccccc1C(=O)N1CC[C@H](O)[C@@H](N2CCOCC2)CC1
Percent Effect (30.3 µM, […]): 5.268%

COc1ccc2c(c1)OCC(CNc1cc(N)nc(SC)n1)C2 (centres undefined)
Percent Effect (30.3 µM, […]): 52.24%

Cc1sc2c(C3CCCNC3)nc(Nc3cccc(F)c3)n2c1C.Cl (centres undefined)
Percent Effect (30.3 µM, […]): 8.436%

COc1cccc(CNC(=O)c2cc(C)nc(N3CCCC3)n2)c1
Percent Effect (30.3 µM, […]): 4.164%

Cc1cnc(C)c(N2CCCC(CO)(Cc3cccc(Cl)c3)C2)n1 (centres undefined)
Percent Effect (30.3 µM, […]): -33.57%

CCc1c(-c2ccccc2)nc2c(c(C)c(C)n2CCN(C)C)c1N
Percent Effect (30.3 µM, […]): 100.7%

CCc1nccn1-c1cccc(C2CCCN2)n1.Cl.Cl (centres undefined)
Percent Effect (30.3 µM, […]): 6.16%

Cc1nc(NCCSc2ccccn2)c2c(C)noc2n1
Percent Effect (30.3 µM, […]): 23.02%

COc1cccc(Nc2nc(N3CCCC3)nc3c2CNCC3)c1.Cl
Percent Effect (30.3 µM, […]): 98.87%

COc1ccc(F)cc1-c1ccccc1CC1(C(=O)O)CCOCC1
Percent Effect (30.3 µM, […]): -18.67%

O=c1cc(N2CCc3ccccc3C2)cnn1CCC1CCOC1 (centres undefined)
Percent Effect (30.3 µM, […]): 44.37%

CCc1cnc2c(c1Nc1cccc(OC)c1)c(=O)n(C)c(=O)n2C
Percent Effect (30.3 µM, […]): 19.41%

N#Cc1cccc(C(=O)N2C[C@H]3CC[C@@H]2CN(C(=O)C2CCC2)C3)c1
Percent Effect (30.3 µM, […]): 15.5%

Cc1ccc2c(ccn2CC(=O)NC[C@@H]2CCCN3CCCC[C@H]23)c1
Percent Effect (30 µM, 30.03 µM): 26.96%

CN1CCN(c2nsc(-c3cccnc3)c2C#N)CC1
Percent Effect (30.3 µM, […]): 11.24%

CC1CCc2n[nH]c(C(=O)NCCCc3ccccn3)c2C1 (centres undefined)
Percent Effect (30.3 µM, […]): -2.29%

CCO[C@@H]1CO[C@@]2(CCN(Cc3ccc4c(c3)OCO4)C2)C1.O=C(O)C(F)(F)F
Percent Effect (30.3 µM, […]): 22.42%

O=C(c1ccc(-c2ccccc2)[nH]c1=O)N1CCN(C2CC2)CC1
Percent Effect (30.3 µM, […]): 25.14%

NC(=O)C1CCN(S(=O)(=O)c2cnn(-c3ccccc3)c2)CC1
Percent Effect (30.3 µM, […]): 68.11%

CCN(c1ccc(C(=O)NCCCN2CCOCC2)cc1)S(=O)(=O)CC
Percent Effect (30 µM, 30.03 µM): 0.6611%

Cc1nc(CN2CCc3ncnc(-c4ccsc4)c3CC2)cs1.O=C(O)C(F)(F)F
Percent Effect (30.3 µM, […]): 54.86%

CCc1nn(C)c(Cl)c1CN1C[C@@H](NC(=O)N(C)C)[C@H](C(C)C)C1
Percent Effect (30.3 µM, […]): 11.23%

CCSc1ccc(C(=O)N2CCCC2C(=O)N2CCOCC2)cn1 (centres undefined)
Percent Effect (30.3 µM, […]): -29.5%

Cc1cnc(C)c(N2CCCC(C/C=C/c3ccccc3)(C(=O)O)C2)n1 (centres undefined)
Percent Effect (30.3 µM, […]): 12.4%

CN(CCC#N)C(=O)CN1CCCN(Cc2noc(C3CC3)n2)CC1
Percent Effect (30.3 µM, […]): 25.2%

Cc1ccc(C2CCCN2S(=O)(=O)N(C)Cc2cnn(C)c2)o1 (centres undefined)
Percent Effect (30.3 µM, […]): -0.6676%

COCc1ncc(CN2CC[C@@](C)(O)[C@@H](Cc3ccccc3)C2)cn1
Percent Effect (30.3 µM, […]): 11.16%

COCCN1CC[C@@H]2OC[C@H](C(=O)N(C)Cc3ccccn3)C[C@@H]2C1
Percent Effect (30.3 µM, […]): 34.37%

O=C(CCN1CCCC(CO)(CC2CC2)C1)NCc1cccc(Cl)c1 (centres undefined)
Percent Effect (30.3 µM, […]): 10.86%

O=C(Cn1ccc2cc(Br)ccc21)NC[C@@H]1CCCN2CCCC[C@H]12
Percent Effect (30.3 µM, […]): 50.79%

CN(C)c1ncc(-c2cc(C(=O)N3CCCC3)n(CC3CC3)c2)cn1
Percent Effect (30.3 µM, […]): -11.64%

CNc1cc(CNC(=O)c2ccccc2)nc(-c2ccncc2)n1
Percent Effect (30 µM, 30.03 µM): 35.29%

CCc1nnc(CNC2CCN(c3ncnc4c(C)csc34)CC2)s1
Percent Effect (30.3 µM, […]): 52.55%

CN[C@@H](CO)C(=O)NCc1cc2n(n1)CCCN(C1CCCCC1)C2
Percent Effect (30.3 µM, […]): 3.405%

CCC(C)NC(=O)Cc1c(C)nc2c(c1C)c(=O)[nH]n2C (centres undefined)
Percent Effect (30 µM, 30.03 µM): -5.579%

COc1cc(C(=O)N2CCCC(CNS(C)(=O)=O)C2)cc(OC)c1C (centres undefined)
Percent Effect (30 µM, 30.03 µM): 16.86%

CN(C)CC1CN(Cc2ccc(F)cc2)Cc2nccn2C1.O=C(O)C(F)(F)F.O=C(O)C(F)(F)F (centres undefined)
Percent Effect (30.3 µM, […]): 6.472%

Oc1cccc(CNC2CCN(CCc3ccncc3)CC2)c1
Percent Effect (30.3 µM, […]): 7.34%

CC(NC1CCN(CCc2ccncc2)CC1)c1cnn(C(C)C)c1 (centres undefined)
Percent Effect (30.3 µM, […]): 6.548%

c1cc(CCN2CCC(NCc3ccsc3)CC2)ccn1
Percent Effect (30.3 µM, […]): 31.06%

CCCN1CCC(NCc2ccncc2)CC1
Percent Effect (30.3 µM, […]): -7.602%

Clc1cccc(CNC2CCN(CCc3ccncc3)CC2)c1
Percent Effect (30.3 µM, […]): 59.66%

Cc1ccc(CNC2CCN(CCc3ccncc3)CC2)s1
Percent Effect (30 µM, 30.03 µM): 45.1%

COC(=O)C(O)C1CCN(CCc2ccncc2)CC1 (centres undefined)
Percent Effect (30.3 µM, […]): 9.422%

COc1ccc(CNC2CCN(CCc3ccncc3)CC2)cc1O
Percent Effect (30 µM, 30.03 µM): 9.899%

Cc1cccc(CNC2CCN(CCc3ccncc3)CC2)c1C
Percent Effect (30.3 µM, […]): 74.34%

Cc1ccc(CNC2CCN(CCc3ccncc3)CC2)cc1C
Percent Effect (30 µM, 30.03 µM): 92.66%

CSc1ccc(CNC2CCN(CCc3ccncc3)CC2)cc1
Percent Effect (30.3 µM, […]): 85.89%

N#Cc1ccc(CNC2CCN(CCc3ccncc3)CC2)cc1
Percent Effect (30.3 µM, […]): 19.38%

CC1(c2ccccc2)CCC(=O)N(CCN2CCCOC2=O)C1 (centres undefined)
Percent Effect (30.3 µM, […]): -24.18%

CN(C)C(=O)CN1CCN(C(=O)c2cnn(-c3ccccc3Cl)c2)CC1
Percent Effect (30 µM): 13.32%

CC(C)Cc1ccc(S(=O)(=O)Nc2ccc(=O)n(C)c2)cc1
Percent Effect (30 µM, 30.03 µM): 40.75%

CCOCCN1CCN(c2ccc(C#N)cn2)CC1CC (centres undefined)
Percent Effect (30.3 µM, […]): 26.65%

CC(CNC1CCN(Cc2ccncc2)CC1)c1ccc(F)cc1F (centres undefined)
Percent Effect (30.3 µM, […]): 10.91%

Fc1ccc(CNC2CCN(CCc3ccncc3)CC2)cc1F
Percent Effect (30.3 µM, […]): 73.28%

COCCN1CCC(NCc2ccc(Cl)cc2)C1 (centres undefined)
Percent Effect (30 µM): 10.13%
